Bioassay records (PubChem BioAssay)
FUS yeast rescue: qHTS for Suppressors of FUS Proteinopathy: Primary screen using FUS-linked yeast assay; S. cerevisiae FUS-expressing, growth rescue, OD600, 24 h; Potency, µM (titrated, usually from 76.6 µM), usual class: activators; 390,000 tested, 0.24% active; AID 1347120, 2019;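 note: plate controls were DMSO vehicle for no effect and reference control for full effect; nearly all actives have a fitted effect of over 55% in size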
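Cultures pregrown in 2.5% raffinose medium are shifted to minimal medium containing 2% galactose to express toxic FUS. Compounds are tested at several concentrations. After 24hr at 30C, growth is quantified at 600 nm absorbance.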
Abeta rescue: qHTS for compounds that reverse cellular toxicity of Amyloid beta (A-beta) peptide in yeast: Primary Screen. Potency, µM (doses to about 46.1 µM), usual class: activators. 410,000 tested, 0.063% active. yeast expressing A-beta42, growth rescue, OD600, 48 h; response scale: 0% DMSO, 100% iron-clioquinol control; note: nearly all actives have a fitted effect of over 55% in size
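Yeast growth medium received pinned compounds, then yeast cells expressing toxic A-beta were added; plates incubated at 30 C for 48 hr. Growth read as absorbance at 600 nm, normalized to DMSO and equimolar FeCl3 plus clioquinol controls.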
ClpP mod: qHTS Assay for Activators of ClpP; Potency, µM (series often up to 57.5 µM), for inactives: at the highest dose activity change, negative = active; ATP-dependent Clp protease proteolytic subunit (Bacillus subtilis (strain 168)), P80244; AID 651965, 2013; 340,000 tested, 1.9% active; purified B. subtilis ClpP, FRET peptide cleavage, 20 min; active = well fitted falling curve with a large enough effect; inconclusive = small, poorly fitted or top-dose-only effect; inactive = no such curve, though single readings can be large or run the other way; note: the source files actives as falling curves though it sought activators and does not explain the sign; nearly all actives have a fitted effect of over 65% in size
Target sequence (P80244 whole entry, looked up): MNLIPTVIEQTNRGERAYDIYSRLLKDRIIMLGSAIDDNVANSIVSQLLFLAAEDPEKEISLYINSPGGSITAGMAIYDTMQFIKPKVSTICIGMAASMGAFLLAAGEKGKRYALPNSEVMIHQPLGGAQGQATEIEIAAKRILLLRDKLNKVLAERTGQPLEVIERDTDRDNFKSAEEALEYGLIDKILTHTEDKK
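Buffer: 100 mM Tris/HCl pH8, 100 mM KCl, 0.05% low protease BSA, 2.5% glycerol, 0.01% Tween-20. ClpP 10 microg/mL final; 20 min RT; delta FRET normalized to ADEP and DMSO controls.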
aSyn rescue: qHTS of alpha-syn Inhibitors; 370,000 tested, 0.14% active; AID 652106, 2013; Yeast expressing alpha-synuclein, growth rescue, BacTiter-Glo, 24 h; Potency, µM (titrated, usually from 46.1 µM), for the others: at the highest dose growth rescue (activation), actives largely listed as activators; note: % of control where 0% means no effect; nearly all actives have a fitted effect of over 65% in size
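Rescue of yeast growth: cells expressing toxic alpha-synuclein, induced in galactose at OD600 0.02, incubated with compound 24 h at 30 C. ATP luminescence quantified growth; inhibitors of toxicity appear as activators.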
TDP43 rescue: qHTS of TDP-43 Inhibitors | AID 652104, 2013 | Potency, µM (doses to about 46.1 µM), for inactives: top-dose growth rescue (activation), actives largely listed as activators | TDP-43 expressing yeast growth rescue, BacTiter-Glo, 24 h | 410,000 tested, 1.8% active; note: % of control where 0% means no effect; nearly all actives have a fitted effect of over 50% in size
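Luminescence from BacTiter-Glo reports growth of TDP-43-expressing yeast after 24 hr at 30 deg C with compound. Cells were raffinose-pregrown to mid-log, then seeded in galactose medium at OD600=0.02.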
Mm-Cpn inhibitor: Inhibitors of TCP-1 ring complex (TRiC) of Methanococcus maripaludis (MmCpn): qHTS; purified Mm-Cpn ATPase, ADP Transcreener TR-FRET; Potency, µM (series often up to 76.9 µM), inactives show at the highest dose activity, negative = inhibition, actives largely listed as inhibitors; 330,000 tested, 0.031% active; AID 504842, 2011; note: % is set by controls: 0 for no effect and ±100 for the full control effect; nearly all actives have a fitted effect of over 80% in size
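ATPase read-out: TR-FRET ADP immunoassay (anti-ADP Eu cryptate vs ADP-d2), ex 320 nm, em 590/665 nm; signal drops as ADP forms. Enzyme 25 nM, ATP 10 uM, 30 min at 37°C after 10 min compound preincubation.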
* marks the source's active call; other numbers are inactive results; i = inactive; u = inconclusive; x = no result given; [ ] = another dose, or the depositor's remark. In the library only some 3.6% were active in any assay of this set; here they are far more common. Unless noted, calls come from the whole dose curve; as a rule, active = well fitted curve in the direction sought with a large enough effect; inconclusive = small, poorly fitted or top-dose-only effect, or another doubt; inactive = no such curve, though single readings can be large; an effect the other way counts as inactive or inconclusive. Potency is the fitted concentration of half-maximal effect.

SMILES	FUS yeast rescue	Abeta rescue	ClpP mod	aSyn rescue	TDP43 rescue	Mm-Cpn inhibitor
Cc1cc(C)n(C(=O)c2cccc([N+](=O)[O-])c2C)n1	i	i	2%	-3%	4%	-2%
CCOc1ccccc1CNC(=O)C1CCCN(c2ncnc3onc(-c4ccc(F)cc4)c23)C1 (centres undefined)	i	i	-3%	x	18%	x
CCOC(=O)c1sc(=S)n(-c2ccc(Cl)cc2)c1C	i	i	1%	1%	25µM*	-2%
CSc1nn(CC(=O)Nc2cc(C)ccc2C)c(N)c1S(=O)(=O)c1ccccc1	i	i	-2%	x	13%	x
O=S(=O)(NCCc1csc(-c2cccnc2)n1)c1ccc(F)cc1	x	i	u	-13%	14µM*	-7%
O=S(=O)(c1ccc(NC2CCCc3ccccc32)nc1)N1CCOCC1 (centres undefined)	i	i	32µM*	-5%	29%	-10%
CCOc1cc(C(=O)Nc2ccc3oc(-c4ccc(CC)cc4)nc3c2)cc(OCC)c1OCC	i	i	-16%	x	7%	x
Cc1cccc(N2C(=O)CCSC23C(=O)N(Cc2ccc(F)cc2)c2ccccc23)c1 (centres undefined)	i	i	-3%	x	u	x
C#CCOCCOCCOCCNc1nc(N2CCN(C(=O)CCCCCCCCCCNC(=O)[C@H]([C@@H](C)CC)n3cc(CCCCCN)nn3)CC2)nc(N2CCN(C(=O)CCCCCCCCCCNC(=O)[C@H]([C@@H](C)CC)n3cc(CCCCN=C(N)N)nn3)CC2)n1	x	x	x	x	x	5%
O=C(NCCc1ccccc1)c1ccc(Cl)cc1[N+](=O)[O-]	i	i	0%	2%	11µM*	-3%
CC(C)c1cc(=O)oc2c3c4c(cc12)CCCN4CCC3	i	i	28µM*	-5%	u	-5%[15.4 µM]
O=C1c2ccccc2S(=O)(=O)c2cc(C(=O)N3CCN(c4ccccc4)CC3)ccc21	i	i	0%	21%	18µM*	x
O=C(c1ccc2c(c1)OCCO2)N(Cc1cccnc1)c1nc2c(Cl)cccc2s1	i	i	u	x	22µM*	x
COc1ccc(CNc2ccccc2C(=O)NCc2ccccc2)cc1COc1ccc(NC(C)=O)cc1	x	x	4%	11%	x	x
COc1cc2oc3ccccc3c(=O)c2cc1OC	i	i	4%	u	16µM*	-5%
CCOC(=O)c1ccc(S(=O)(=O)n2c(=O)oc3ccccc32)cc1	i	i	-3%	2%	24%	1%
COc1ccc(S(=O)(=O)NCCc2sc(-c3ccccc3)nc2C)cc1F	i	i	4%	5%	22µM*	x
CCOC(=O)CSc1nc(N)c(C#N)c(-c2cccs2)c1C#N	i	i	-16%	1%	u	u
Cc1ccc(S(=O)(=O)NC(=O)C2(C)CCN2C(=O)Cc2ccc(-c3ccccc3)cc2)cc1 (centres undefined)	28µM*	i	2%	-17%	30%	x
Cc1ccccc1/C=C1\OC(=O)c2ccccc21	i	i	28µM*	-1%	-11%	0%
CCOc1ccc(NC(=O)CCc2c(C)nc3nc(-c4cc(OC)cc(OC)c4)nn3c2C)cc1	i	i	-4%	x	-2%	x
CCOc1cc(/C=C2/C(=O)ON=C2C)ccc1O	i	u	-1%	4%	18µM*	3%
O=CNc1ccc2c(c1)Cc1cc([N+](=O)[O-])ccc1-2	i	i	-4%	15%	22µM*	x
COC(=O)c1ccc(NC(=O)NCCn2nnc3cc(S(=O)(=O)N(C)C)ccc32)cc1	i	i	-2%	x	19%	x
